# A selection: hits, their analogues and other compounds. The true share with any hit is near 4.7%.
# D1 potentiator: potentiators of human D1 dopamine receptor. 360,000 tested, 0.036% active. P21728. HEK293 TREx D1 cells, calcium flux, dopamine EC20 potentiation. AID 504651. potentiation, % at 10 µM; in the data active = potentiation above about 30%
# Target sequence (P21728 whole entry, looked up): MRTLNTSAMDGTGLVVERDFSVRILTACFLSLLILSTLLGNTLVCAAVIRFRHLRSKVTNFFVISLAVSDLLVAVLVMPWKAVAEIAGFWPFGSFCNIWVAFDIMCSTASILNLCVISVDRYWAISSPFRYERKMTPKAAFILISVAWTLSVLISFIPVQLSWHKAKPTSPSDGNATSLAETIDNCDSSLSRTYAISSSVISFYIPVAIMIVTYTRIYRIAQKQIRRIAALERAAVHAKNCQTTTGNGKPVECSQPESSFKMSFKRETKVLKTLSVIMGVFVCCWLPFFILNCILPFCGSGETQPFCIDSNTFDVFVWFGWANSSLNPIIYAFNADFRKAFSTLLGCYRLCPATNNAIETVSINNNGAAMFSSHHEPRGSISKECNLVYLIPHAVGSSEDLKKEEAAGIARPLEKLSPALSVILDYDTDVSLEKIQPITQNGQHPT
# TRHR enhancer: allosteric enhancers of human TRH receptor | P34981 | enhancement, % at 2 µM | TRHR cells, fluo-8 calcium fluorescence, EC20 TRH enhancement | AID 493056 | 360,000 tested, 0.66% active; in the data active = enhancement above about 30%
#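 TRHR-expressing cells loaded with fluo-8 calcium dye were read kinetically (ex 480/em 530) during compound addition, then stimulated with an EC20 of TRH (10 nM final). Enhancement of the Gq-mediated intracellular calcium response was scored.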
# TRHR ag: activates the human TRH receptor; P34981; TRHR cells, calcium flux fluo-8, FDSS agonist mode; activation, % at 2 µM; 360,000 tested, 0.18% active
#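 TRHR-expressing cells loaded with fluo-8 calcium dye; 23 nL library compound pin-transferred, kinetic FDSS fluorescence (Ex 480/Em 530) recorded about 180 s for agonist-induced calcium release, before a 10 nM TRH EC20 addition for potentiator mode.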
# D1 agonist: activates the human D1 dopamine receptor; activation, % at 2 µM; P21728; 360,000 tested, 1% active; HEK293 T-REx D1 cells, calcium flux, agonist mode
#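 Tetracycline-induced HEK293 TREx D1 cells, force-coupled to calcium signalling, were dye-loaded with a no-wash calcium kit. Compound was pin-added after a 10 s baseline. Fluorescence was read kinetically at 1 cycle/s for 180 s, with calcium rises flagged as agonism.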
# D1 antag: blocks dopamine activation of the human D1 receptor. P21728. HEK293 TREx D1 cells, calcium flux, dopamine EC80; active compounds read low. activity change, negative = inhibition, % at 10 µM. 360,000 tested, 3.2% active. AID 504652; in the data active = activity change below about -30%
#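 After overnight tetracycline induction at 30 C, force-coupled D1 HEK293 cells took up a no-wash calcium dye at room temperature. Compounds were added and monitored 180 s, and the response to EC80 dopamine was then recorded.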
# Hits are given with their value; 0 = inactive; - = no result given. Cut-off read from the data, not from the text of the source, unless noted: active = activation above about 30%; inactive = the rest.
SMILES,D1 potentiator,TRHR enhancer,TRHR ag,D1 agonist,D1 antag
COc1ccc(CNC(=O)c2ccc3c(c2)N(Cc2ccccc2F)C(=O)c2ccccc2S3(=O)=O)cc1,0,0,0,0,0
Cc1cc2occ(CC(=O)N(C)CC(=O)Nc3cccc(F)c3)c2cc1C,0,0,0,0,0
COc1ccc2cc3cc(C(=O)NCCc4ccccc4)sc3nc2c1Cl,0,0,0,0,0
COc1cc(C)ccc1OCCn1c(-c2ccc(Cl)cc2)nc2ccccc2c1=O,0,0,0,0,0
CCCOc1ccc(NC(=O)CC2C(=O)N(CC)C(=S)N2CCCN2CCN(Cc3ccccc3)CC2)cc1 (centres undefined),0,0,0,0,-34
Cc1ccc(CNc2ccc(S(=O)(=O)N3CCOCC3)cc2[N+](=O)[O-])cc1,0,0,0,0,-57
N#C/C(=C/c1ccc(N2CCCCCC2)o1)c1cccc(F)c1,0,0,0,0,0
COc1ccc(C)cc1Nc1nc(N)c2ccccc2n1,0,0,0,0,-36
O=C(CSc1n[nH]c(-c2cccnc2)n1)Nc1ccccc1,0,0,0,0,0
CCC1(CC)NC(=O)N(CC(=O)OCC(=O)Nc2ncc(Cl)cc2Cl)C1=O,0,0,0,0,-64
CCCC(=O)Nc1nnc2n1CCS2,0,0,0,0,0
CCOC(=O)c1ccc(Nc2nnc(C(C)(C)C)c(=O)[nH]2)cc1,0,0,0,0,-56
O=C(CN1c2ccccc2Sc2ccccc21)NNC(=O)Nc1ccc(Cl)c(Cl)c1,0,0,0,0,0
Cc1nn(-c2ccccc2)c(Cl)c1/C=N/Nc1ccc(S(=O)(=O)Nc2ccccc2C(=O)O)cc1[N+](=O)[O-],0,0,0,0,-31.7
Cc1ccc2ncccc2c1N,0,0,0,0,-63
O=C(NC(=S)N1CCCCC1)c1cccnc1,0,0,0,0,-33.9
Cc1ccc(C(=O)Nc2ccc(C)c(S(=O)(=O)N3CCOCC3)c2)c(C)c1,0,0,0,0,-41.6
Cc1ccccc1CC1C(=O)Nc2ccc(Br)cc21 (centres undefined),32,0,0,48,0
CCOc1ccc(C(=O)N2CCc3ccccc32)cc1,0,0,0,0,0
CCOC(=O)C1=C(C)OC(N)=C(C(=O)OCC)C1c1cccnc1 (centres undefined),0,0,0,0,-33
COc1ccc(Nc2nc(-c3cccs3)cs2)c(OC)c1,0,0,0,0,0
COc1ccc(Nc2c3c(nc4ccc(NC(=O)/C=C/c5cccc(OC)c5OC)cc24)CCCC3)cc1OC,0,0,0,0,0
CC(=O)N1CCCc2cc(S(=O)(=O)N3CCCC(C(=O)Nc4cc(Cl)ccc4C)C3)ccc21 (centres undefined),0,0,0,0,0
Cc1ccc2cccc(NC(=O)c3ccc(-c4cc(Cl)ccc4Cl)o3)c2n1,0,0,0,0,0
CCOc1ccc(N=C2NC(=O)S/C2=C\c2ccc(Cl)cc2)cc1,0,0,0,0,0
SMILES,D1 potentiator,TRHR enhancer,TRHR ag,D1 agonist,D1 antag
CC(=O)N1CCCc2cc(S(=O)(=O)N3CCCC(C(=O)Nc4ccc(C)c(C)c4)C3)ccc21 (centres undefined),0,0,0,0,0
Cn1nc(-c2ccccc2)c(C#N)c1Sc1cccc(Cl)c1,0,0,0,88.3,0
COc1ccc(NC(=O)c2nnn(Cc3ccc(Br)cc3F)c2N)c(OC)c1,0,0,0,34,0
O=C(NCc1ccco1)C1CCN(C(=O)c2ccc([N+](=O)[O-])cc2)CC1,0,0,0,0,-45
CCN(CC)c1ccc(/C=C(\C#N)c2ccccn2)cc1,0,0,0,35,-87
NS(=O)(=O)c1ccc(NC(=O)CN2CCN(S(=O)(=O)c3cccs3)CC2)cc1,0,0,0,0,0
COc1ccc(NC(=S)NC2CC3CCC(C2)N3Cc2ccco2)cc1 (centres undefined),0,0,0,0,-64.2
CCc1ccccc1NCc1nnc2n1CCCCC2,0,0,0,0,0
Cc1cccc(N2CCN(CC(O)COc3ccccc3Cl)CC2)c1 (centres undefined),0,0,0,0,-33.2
CCCCNC(=O)Nc1ncn[nH]1,0,0,0,0,0
O=C(c1cccs1)c1cn(CCOc2ccc(F)cc2)c2ccccc12,0,0,0,35,0
O=C(CC(=O)Nc1ccccc1[N+](=O)[O-])Nc1ccccc1[N+](=O)[O-],0,0,0,0,-34.1
COc1cc(OC)cc(-c2c(-c3cccs3)c3cc(-c4ccc5[nH]ccc5c4)ccc3n2C)c1,0,40,0,0,-
CCOC(=O)CNC(=O)CC(c1cc(OC)c(OC)c(OC)c1)N1Cc2ccccc2C1=O (centres undefined),0,0,0,0,0
Nc1c2c(nc3ccc(Br)cc13)N(C1CCCCC1)CC2,0,0,0,0,0
Cc1ccc(NC(=O)CCC(=O)N2Cc3ccccc3Oc3ncccc32)cc1,0,0,0,0,0
O=C(O)CCCN1C(=O)NC2NC(=O)NC21 (centres undefined),0,0,0,0,-31
C=CCNC(=S)NNC(=O)c1ccc(OCCC)cc1,0,0,0,0,0
C=CCN1CC(C(=O)N2CCC(Cc3ccc(Cl)cc3)(C(=O)OCC)CC2)CC1=O (centres undefined),0,30.3,0,0,-31.8
O=C(CCSCc1cnn(-c2ccccc2)c1-n1cccc1)NCc1ccc(Cl)cc1,0,0,0,0,-52
Nc1c(C(=O)Nc2cccc(Cl)c2)sc2nc3c(cc12)CN(Cc1ccccc1)CC3,0,33,0,0,0
COc1cccc(CNC(=O)c2ccc(-c3nc(COc4ccccc4)c(C)o3)cc2)c1,0,0,0,0,0
CC(C)c1ccc(OCCCCN2CCCCC2)cc1,0,0,0,0,0
Cc1nn(C(C)C(=O)Nc2ccccc2C(F)(F)F)c(=O)c2c1sc1ccccc12 (centres undefined),0,0,0,0,-47
CCCCN(CC(=O)NC1CCCC1)C(=O)C(=O)Nc1ccc2c(c1)OCCO2,0,0,0,0,-36
O=C(CSc1nccn1-c1ccc(Cl)cc1)Nc1ccc2c(c1)OCO2,0,0,0,0,-49.3
COc1ccccc1C(=O)NCCn1cc(SCc2ccc(C)cc2)c2ccccc21,0,0,0,0,0
COc1ccc2c(CNC3CCCCCC3)c(C(=O)O)n(Cc3ccccc3F)c2c1,0,0,0,0,0
CCOC(=O)c1c(C)sc(-c2c(-c3ccc(OC)c(F)c3)[nH]c3c2c(=O)[nH]c(=O)n3C)c1O,0,0,0,0,0
COCCCN=C1NN=C(c2cc(C)n(-c3ccccc3F)c2C)CS1,0,0,0,32.5,-32.2

# Compound activity (PubChem)
